The subject of the test is Plasmodium falciparum. Description: GSK_TCMDC: Inhibition of Plasmodium falciparum 3D7 in whole red blood cells, using parasite LDH activity as an index of growth. Test compounds present at 2uM. The class given is functional.
As to `Nc1ccc2[nH]cc(C3CCN(CC4CCC(NC(=O)/C=C/c5ccc(Cl)c(Cl)c5)CC4)CC3)c2n1` (configuration not stated), the Inhibition (commonly the relative decrease from the control value, in per cent) worked out at 100%.

The compound `Cl.NC(=O)N1CCN(Cc2ccc(Br)cc2)CC1` registered an Inhibition of 96%.

In the case of `Cc1ccccc1C1CCN(C2CCC(NC(=O)c3ccc(-c4cccs4)s3)CC2)CC1` (configuration not stated), the Inhibition came to 100%.

As for `CC(=O)Nc1ncc(C(=O)Nc2cccc(-c3cccc(-c4nc5cccc(C)c5[nH]4)c3)c2)s1`, the Inhibition is 94%.

For `CN(C)CCCOc1c(C(C)(C)C)cc(-c2cc(C(C)(C)C)c(OCCCN(C)C)c(C(C)(C)C)c2)cc1C(C)(C)C`, the Inhibition worked out at 100%.

With `Cc1cc(N[C@@H](Cc2ccccc2)C(=O)NCCc2ccccc2)nc(NCc2ccccc2C)n1.O=C(O)C(F)(F)F`, the Inhibition is given as 99%.

With `CC1CN(Cc2ccccc2)CCN1c1ccc(NC(=O)c2ccc(F)cc2)cc1.O=C(O)C(F)(F)F` (configuration not stated), the Inhibition is listed as 87%.

On to `O=C(/C=C/c1ccc(Cl)c(Cl)c1)NCCCCCN1CCC(NC(=O)c2ccc3ccccc3c2)CC1`, for which the Inhibition was found to be 87%.

Compound `CN(C(=O)c1ccccc1)C1c2cc(C#N)ccc2OC(C)(C)C1O` (configuration not stated) showed an Inhibition of 97%.

As for `Cn1cc(C2CCN(CCCCNC(=O)c3ccc(-c4ccc(C(F)(F)F)cc4)c(CO)c3)CC2)c2ccccc21`, the Inhibition worked out at 88%.

`O=c1cc(NCCC(CNCCc2ccccc2)NCc2cc(Br)cc(Br)c2)[nH]c2ccccc12` (configuration not stated) showed an Inhibition of 98%.

Compound `Cc1nc2c(c(O)c1Cl)-c1ccc(Oc3cccc(C(F)(F)F)c3)cc1C2=O` registered an Inhibition of 98%.

In the case of `COc1ccc(NC(=O)/C=C/c2ccc(Cl)c(Cl)c2)cc1N1CCN(C)CC1`, the Inhibition was found to be 90%.

In turn, `Cc1cccc2nc(-c3ccc(-c4cccc(NC(=O)NCc5cccc(F)c5)c4)cc3)[nH]c12` registered an Inhibition of 94%.

`O=C(O)C(F)(F)F.O=S(=O)(NCCN1CCCC1)c1ccc(-c2ccc(CNCc3ccc(F)cc3)cc2)cc1F` came in with an Inhibition of 82%.

Take `CCc1ccccc1N=C1c2c(cccc2[N+](=O)[O-])C(=O)C1C(C)=O` (configuration not stated): the Inhibition was determined as 99%.

The compound `Cc1cccc2nc(-c3cccc(-c4cccc(CN5CCN(c6ccc(C#N)cn6)CC5)c4)c3)[nH]c12.O=C(O)C(F)(F)F` came in with an Inhibition of 94%.

The compound `CCN(CC)CCCn1c(N)c(-c2nc3ccccc3[nH]2)c2nc(C#N)c(C#N)nc21` yielded an Inhibition of 100%.

`O=C(NCCN1CCCCC1)c1ccc(Nc2nccc(Nc3ccc(Oc4ccccc4)cc3)n2)cc1` registered an Inhibition of 100%.

For the compound `Cc1ccc2[nH]c(Nc3ccc(Nc4nc5cc(C)ccc5[nH]4)c(C)c3)nc2c1`, the Inhibition was found to be 99%.

For the compound `c1ccc(Oc2ccc(Nc3ccnc4cc(-c5ccc(CN6CCOCC6)o5)ccc34)cc2)nc1`, the Inhibition was 92%.

Turning to `Cc1[nH]c(C)c(-c2ccc(/C=C/c3ccccn3)cc2)c(=O)c1Cl`, the Inhibition came out at 97%.

For the compound `Cc1ccc2nc(C)cc(NC(=O)Nc3ccc(N(C)C)cc3)c2c1`, the Inhibition is reported as 100%.

Take `Clc1ccc(CNC2CCN(CC3CCCCC3)CC2)cc1.O=C(O)C(F)(F)F`: the Inhibition is listed as 92%.

Turning to `COc1cc(NCCCCNc2ccc(Cl)c(Cl)c2)nc2ccccc12`, the Inhibition was 100%.

`Cc1cc2c(cc1C(F)(F)F)N(C(=O)Nc1cc(OCCN(C)C)cc(C(F)(F)F)c1)CC2.Cl` showed an Inhibition of 100%.

With `COc1cccc(OC2CCN(C(=O)c3cc(C(C)(C)C)nn3Cc3ccccc3)CC2)c1`, the Inhibition came out at 100%.

With `O=C(Nc1cccc(OC2CCN(Cc3ccc(F)cc3)CC2)c1)c1ccc(C(F)(F)F)cc1.O=C(O)C(F)(F)F`, the Inhibition turned out to be 94%.

On to `CNc1ccc(CNCc2cccc(-c3ccc(-c4nc5cccc(C)c5[nH]4)cc3)c2)cc1.O=C(O)C(F)(F)F`, for which the Inhibition is on record as 100%.

For `CCNc1cc(C(=O)N[C@@H](Cc2ccccc2)[C@H](O)CNCCCc2ccc(OC)cc2)cc(N2CCCC2=O)c1.O=C(O)C(F)(F)F`, the Inhibition was determined as 99%.

For the compound `CCCCCCN1CCCN(Cc2ccc(C(=O)Nc3ccc(C(C)(C)C)cc3)cc2)CC1.O=C(O)C(F)(F)F`, the Inhibition is recorded as 100%.

Compound `COc1ccc(Cl)cc1-c1nc(C(=O)NCCN2CCCCC2)c(C(C)C)s1.O=C(O)C(F)(F)F` showed an Inhibition of 100%.

The compound `O=C(Nc1ccc(Br)c(C(F)(F)F)c1)c1cccc([N+](=O)[O-])c1` yielded an Inhibition of 94%.

As for `CN(C)C(CNC(=O)c1cc(-c2ccncc2)c(-c2ccc(Cl)c(O)c2)o1)c1ccccc1.O=C(O)C(F)(F)F` (configuration not stated), the Inhibition came out at 91%.

For `CCOC(=O)CNC(=O)c1cc(=O)c2ccccc2o1`, the Inhibition is 99%.

As to `Nc1nc(N)c2cc(Sc3ccc4ccccc4c3)ccc2n1`, the Inhibition amounted to 95%.

`NS(=O)(=O)c1cccc(-c2ccc3c(O)ncnc3c2)c1` displayed an Inhibition of 99%.
